# Compounds without any hit were thinned out: in the full panel of roughly 79,000, 15% have a hit. A number with no mark means an inactive call. Calls of active or inactive are those of the source. No stated cut-off is given here; in the data, active means growth inhibition above about 70%; inactive means the rest. Where a SMILES comes first, the peptide text is derived from it. The star is where a group is joined. Boc = CC(C)(C)OC(=O)*; OBn = c1ccc(CO*)cc1; Bn = c1ccc(C*)cc1
# Test: NCI Yeast Anticancer Drug Screen. Data for the rad50 strain (AID 155);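 further: 0% = growth of vehicle-only cultures of the same strain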
# Details: S. cerevisiae rad50 strain growth inhibition; at 50.0 µM; stronger effect = higher value
# Outline: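 A DNA repair-deficient yeast mutant serves as the test organism; compound-induced growth inhibition is calculated against vehicle-treated cells.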
row,SMILES,growth inhibition
1,COc1cccc(NC(=O)CC(=O)NN2C(=O)/C(=C/c3ccc(N(CCC#N)CCC#N)cc3)N=C2c2cc([N+](=O)[O-])ccc2Cl)c1,17.4%
2,O=Cc1ccc(-c2ccc([N+](=O)[O-])cc2)o1,3.7%
3,O=C(N/N=C/c1cc(-c2ccccc2Cl)c(-c2ccccc2Cl)o1)c1ccncc1,14.5%
4,O=[N+]([O-])c1cn(CCNc2c3ccccc3nc3ccccc23)cn1,17.4%
5,CCOC(=O)CCCc1ccccc1,-13.2%
6,O=C1c2ccccc2-c2c1c1ccccc1c(=O)n2Cc1ccco1,16.1%
7,CCOC(NC(C)=O)C(O)c1ccc(Cl)cc1 (stereo not given),20.1%
8,C1CCN(c2nn[nH]n2)CC1,4.05%
9,CCN(CC)C(=O)C1CCNCC1,-12.3%
10,CCCCCC(CCCC)OC(=O)Nc1ccccc1 (stereo not given),-4.35%
11,O=C(OC(=O)c1cccc(Br)c1)c1cccc(Br)c1,10.2%
12,O=C(COc1ccc(F)cc1)OCCO,13.9%
13,COc1cc(C)nc2ccc(Cc3ccc4nc(C)cc(OC)c4c3)cc12,6.75%
14,O=C(c1nc2ccc(Cl)cc2[nH]c1=O)C(O)c1ccco1 (stereo not given),-21.4%
15,O=C(Cc1ccccc1)NN1C(=O)C(Cl)C1c1cc(Br)ccc1O (stereo not given),21%
16,Cc1ccc(NC(=O)Oc2cccc(C(F)(F)F)c2)cc1,-8.55%
17,CC(C)CC(NC(=O)C(CCC(=O)OCc1ccccc1)NC(=O)OC(C)(C)C)C(=O)NC(COCc1ccccc1)C(=O)NC(Cc1ccccc1)C(=O)O (stereo not given) (Boc-E(OBn)LS(Bn)F-OH; configuration not given here),-6.65%
18,OC1COC2CC(Nc3ccccn3)OC12 (stereo not given),-36.8%
19,CC(C)CCCC(C)C1CCC2(C)C3CCC(C(C)O)C(C)(CCCO)C3CCC12C (stereo not given),47.8%
20,CC(C)CCC[C@@H](C)[C@H]1CC[C@H]2[C@@H]3CC[C@H]4C[C@@H](CCC=C(c5cc(Cl)c(O)c(C(=O)O)c5)c5cc(Cl)c(O)c(C(=O)O)c5)CC[C@]4(C)[C@H]3CC[C@]12C,15.3%

row,SMILES,growth inhibition
1,BrC1=NOC2c3cccc4cccc(c34)C12 (stereo not given),2.4%
2,O=C(O)Cc1ccc(Oc2ccc(CC(=O)O)cc2)cc1,-4.15%
3,CCN(CC)C1Oc2cc3c(cc2C(c2cccc(OC)c2OC)C1C)OCO3 (stereo not given),28.4%
4,CC(=O)OCC(C)CCC(C)COC(C)=O (stereo not given),-22.2%
5,NC(N)=NS(=O)(=O)c1ccc(Nc2c3ccccc3nc3c(C(=O)NNCCO)cccc23)cc1,-10.1%
6,Nc1on(C(=O)c2ccccc2)c(=O)c1Cc1ccccc1,-19.2%
7,O=C(O)C1Cc2c([nH]c3ccccc23)C=N1 (stereo not given),27.9%
8,O=C(Nc1ccc(S(=O)(=O)/N=c2\ncccn2C(=O)C(C(F)(F)F)C(F)(F)F)cc1)C(C(F)(F)F)C(F)(F)F,-5%
9,COc1c(C)cc(Cc2ccc3c(c2)OCO3)cc1C,-7.8%
10,O=[N+]([O-])c1ccc2cccc3c2c1CC3,24.4%
11,CN1C(c2ccccc2)=C(C#N)C(=O)CC(c2ccccc2)N1C (stereo not given),26.1%
12,C(/C=N/NC1=NCCCCN1)=N\NC1=NCCCCN1,-6.7%
13,COCC(C)OC(=O)c1ccccc1Cl (stereo not given),7.65%
14,CC1(C)COC(c2cc(Br)ccc2Br)=N1,4.9%
15,CCOCC1OCCCO1,-13.5%
16,COc1ccc(C(O)C(C)C(O)(C(F)(F)F)C(F)(F)F)cc1 (stereo not given),70.5% (active)
17,COC(=O)C(CC(=O)Nc1ccc(Cl)c(Cl)c1)C(=O)C(=O)Nc1ccc(Cl)c(Cl)c1 (stereo not given),-36.2%
18,O=C1CCCC/C(=C/c2ccccc2)N1,4.45%
19,Cc1cc(O)cc(O)c1C(=O)O[C@]1(C)C(=O)C=C2C=C(/C=C/C(=O)O)OC=C2C1=O,-2.6%
20,Cc1cccc(C)c1NC(=O)Nc1cccc(Cl)c1,6.3%

# Test: NCI Yeast Anticancer Drug Screen. Data for the mec2-1 strain (AID 157)
# Details: S. cerevisiae mec2-1 strain, at 50.0 µM, stronger effect = higher value
# Outline: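 Test agents were screened against the mec2-1 yeast strain, with defined DNA repair or cell cycle alteration. Growth was scored as inhibition against vehicle-only controls.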
row,SMILES,growth inhibition
1,COc1cccc(NC(=O)CC(=O)NN2C(=O)/C(=C/c3ccc(N(CCC#N)CCC#N)cc3)N=C2c2cc([N+](=O)[O-])ccc2Cl)c1,-5.05%
2,O=Cc1ccc(-c2ccc([N+](=O)[O-])cc2)o1,9%
3,O=C(N/N=C/c1cc(-c2ccccc2Cl)c(-c2ccccc2Cl)o1)c1ccncc1,23.6%
4,O=[N+]([O-])c1cn(CCNc2c3ccccc3nc3ccccc23)cn1,-5.35%
5,CCOC(=O)CCCc1ccccc1,-32.5%
6,O=C1c2ccccc2-c2c1c1ccccc1c(=O)n2Cc1ccco1,-29.2%
7,CCOC(NC(C)=O)C(O)c1ccc(Cl)cc1 (stereo not given),11.2%
8,C1CCN(c2nn[nH]n2)CC1,-2%
9,CCN(CC)C(=O)C1CCNCC1,-14.4%
10,CCCCCC(CCCC)OC(=O)Nc1ccccc1 (stereo not given),7.85%
11,O=C(OC(=O)c1cccc(Br)c1)c1cccc(Br)c1,-10.5%
12,O=C(COc1ccc(F)cc1)OCCO,-20.9%
13,COc1cc(C)nc2ccc(Cc3ccc4nc(C)cc(OC)c4c3)cc12,6.8%
14,O=C(c1nc2ccc(Cl)cc2[nH]c1=O)C(O)c1ccco1 (stereo not given),3.2%
15,O=C(Cc1ccccc1)NN1C(=O)C(Cl)C1c1cc(Br)ccc1O (stereo not given),30.1%
16,Cc1ccc(NC(=O)Oc2cccc(C(F)(F)F)c2)cc1,17.4%
17,CC(C)CC(NC(=O)C(CCC(=O)OCc1ccccc1)NC(=O)OC(C)(C)C)C(=O)NC(COCc1ccccc1)C(=O)NC(Cc1ccccc1)C(=O)O (stereo not given) (Boc-E(OBn)LS(Bn)F-OH; configuration not given here),-4.8%
18,OC1COC2CC(Nc3ccccn3)OC12 (stereo not given),-41.2%
19,CC(C)CCCC(C)C1CCC2(C)C3CCC(C(C)O)C(C)(CCCO)C3CCC12C (stereo not given),27.4%
20,CC(C)CCC[C@@H](C)[C@H]1CC[C@H]2[C@@H]3CC[C@H]4C[C@@H](CCC=C(c5cc(Cl)c(O)c(C(=O)O)c5)c5cc(Cl)c(O)c(C(=O)O)c5)CC[C@]4(C)[C@H]3CC[C@]12C,8.35%

row,SMILES,growth inhibition
1,BrC1=NOC2c3cccc4cccc(c34)C12 (stereo not given),8.95%
2,O=C(O)Cc1ccc(Oc2ccc(CC(=O)O)cc2)cc1,-9.5%
3,CCN(CC)C1Oc2cc3c(cc2C(c2cccc(OC)c2OC)C1C)OCO3 (stereo not given),28.8%
4,CC(=O)OCC(C)CCC(C)COC(C)=O (stereo not given),-9.4%
5,NC(N)=NS(=O)(=O)c1ccc(Nc2c3ccccc3nc3c(C(=O)NNCCO)cccc23)cc1,-2.85%
6,Nc1on(C(=O)c2ccccc2)c(=O)c1Cc1ccccc1,3.6%
7,O=C(O)C1Cc2c([nH]c3ccccc23)C=N1 (stereo not given),11.9%
8,O=C(Nc1ccc(S(=O)(=O)/N=c2\ncccn2C(=O)C(C(F)(F)F)C(F)(F)F)cc1)C(C(F)(F)F)C(F)(F)F,11.9%
9,COc1c(C)cc(Cc2ccc3c(c2)OCO3)cc1C,-12.9%
10,O=[N+]([O-])c1ccc2cccc3c2c1CC3,18.1%
11,CN1C(c2ccccc2)=C(C#N)C(=O)CC(c2ccccc2)N1C (stereo not given),11.6%
12,C(/C=N/NC1=NCCCCN1)=N\NC1=NCCCCN1,-13%
13,COCC(C)OC(=O)c1ccccc1Cl (stereo not given),10.3%
14,CC1(C)COC(c2cc(Br)ccc2Br)=N1,-16.2%
15,CCOCC1OCCCO1,12.4%
16,COc1ccc(C(O)C(C)C(O)(C(F)(F)F)C(F)(F)F)cc1 (stereo not given),67.7%
17,COC(=O)C(CC(=O)Nc1ccc(Cl)c(Cl)c1)C(=O)C(=O)Nc1ccc(Cl)c(Cl)c1 (stereo not given),-15.6%
18,O=C1CCCC/C(=C/c2ccccc2)N1,-7.2%
19,Cc1cc(O)cc(O)c1C(=O)O[C@]1(C)C(=O)C=C2C=C(/C=C/C(=O)O)OC=C2C1=O,-16.9%
20,Cc1cccc(C)c1NC(=O)Nc1cccc(Cl)c1,15.6%

# Reference: PubChem BioAssay (NCI)
